Read-out in experiment [1]: Human Leukocyte Antigen - DR isotype (HLADR), HLA-DRA (gene 3122)
The experiment in a line: BSK_CASM3C_HLADR: BioMAP Diversity Plus: CASM3C Assay for Human Leukocyte Antigen - DR isotype (HLADR) Biomarker Activity (AID 2283043).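 Also: cell-surface HLA-DR protein level quantified by ELISA.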 The settings on record: primary human coronary artery smooth muscle cells; actives raise or lower the signal.

Read-out in experiment [2]: Macrophage colony-stimulating factor (MCSF), CSF1 (gene 1435)
Put plainly: BSK_CASM3C_MCSF: BioMAP Diversity Plus: CASM3C Assay for Macrophage colony-stimulating factor (MCSF) Biomarker Activity (AID 2283044).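 Also: M-CSF protein amount quantified by ELISA after 24 h exposure.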 The settings on record: primary human coronary artery smooth muscle cells; actives raise or lower the signal.

Read-out in experiment [3]: Low-density lipoprotein receptor (LDLR), LDLR (gene 3949)
The experiment in a line: BSK_CASM3C_LDLR: BioMAP Diversity Plus: CASM3C Assay for Low-density lipoprotein receptor (LDLR) Biomarker Activity (AID 2283045).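 Also: LDLR protein level on the cell surface quantified by ELISA.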 The settings on record: primary human coronary artery smooth muscle cells; actives raise or lower the signal.

Read-out in experiment [4]: Monocyte Chemoattractant Protein-1 (MCP1), CCL2 (gene 6347)
The experiment in a line: BSK_CASM3C_MCP1: BioMAP Diversity Plus: CASM3C Assay for Monocyte Chemoattractant Protein-1 (MCP1) Biomarker Activity (AID 2283046).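 Also: MCP-1 level quantified by ELISA 24 h after dosing.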 The settings on record: primary human coronary artery smooth muscle cells; actives raise or lower the signal.

Experiment [5] can be described thus: BSK_CASM3C_Proliferation: Cell Proliferation Assessment in the BioMAP Diversity Plus: CASM3C Assay (AID 2283047).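 Also: sulforhodamine B total protein stain as relative cell number at 560 nm; sub-confluent cells exposed 48 h before staining; fitted both ways against DMSO so gain or loss of cell number.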 The settings on record: primary human coronary artery smooth muscle cells.
Read-out in experiment [6]: Monokine induced gamma interferon (MIG), CXCL9 (gene 4283)
Put plainly: BSK_CASM3C_MIG: BioMAP Diversity Plus: CASM3C Assay for Monokine induced gamma interferon (MIG) Biomarker Activity (AID 2283048).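 Also: MIG protein level measured by ELISA.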 The settings on record: primary human coronary artery smooth muscle cells; actives raise or lower the signal.

Read-out in experiment [7]: serum amyloid A (SAA), SAA1 (gene 6288)
Put plainly: BSK_CASM3C_SAA: BioMAP Diversity Plus: CASM3C Assay for serum amyloid A (SAA) Biomarker Activity (AID 2283049).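 Also: SAA protein level quantified by ELISA.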 The following applies: primary human coronary artery smooth muscle cells; actives raise or lower the signal.

Experiment [8] is described as follows: BSK_CASM3C_SRB: Viability Assessment in the BioMAP Diversity Plus: CASM3C Assay (AID 2283050).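 Also: total protein by SRB staining as cytotoxicity measure in parallel cultures; cells exposed to compound for 24 h.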 The settings on record: primary human coronary artery smooth muscle cells.
Read-out in experiment [9]: Thrombomodulin, THBD (gene 7056)
The experiment in a line: BSK_CASM3C_Thrombomodulin: BioMAP Diversity Plus: CASM3C Assay for Thrombomodulin Biomarker Activity (AID 2283051).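 Also: thrombomodulin protein level measured by ELISA 24 h after dosing.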 The following applies: primary human coronary artery smooth muscle cells; actives raise or lower the signal.

Read-out in experiment [10]: Tissue Factor, F3 (gene 2152)
The experiment in a line: BSK_CASM3C_TissueFactor: BioMAP Diversity Plus: CASM3C Assay for Tissue Factor Biomarker Activity (AID 2283052).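 Also: cell surface tissue factor protein level read by ELISA.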 The following applies: primary human coronary artery smooth muscle cells; actives raise or lower the signal.

“And” between values parts separate entries of the source, which are not always exact repeats. Equal values may be shown once. A structure can be active in one record and inactive in another. The source made the active and inactive calls. The calls were made as follows: active = hit-call score of the fitted dose curve at least 0.9, where 1 is the maximum; inactive = score below 0.9.

As to `O=[N+]([O-])c1ccc(O)cc1`, the outcome in [1], in experiment [2], in experiment [3], in [4], in [5] and in [6] was inactive. Moreover, the result in experiment [7], in [8], in [9] and in experiment [10] was inactive.

One may read the AC50 as the midpoint of the concentration-response curve, whichever way the signal moves. `CC1=C(/C=C/C(C)=C/C=C/C(C)=C/C(=O)O)C(C)(C)CCC1`: the AC50 in experiment [1] was 26.3 µM (active); in [5], 20 µM (active); in experiment [9], 8.15 µM (active). In addition, the result in experiment [2], in experiment [3], in [4], in [6], in [7] and in [10] was inactive.

For `N#C[C@@H]1CC(F)(F)CN1C(=O)CNC1CC2CCC(C1)N2c1ncccn1` (some centres undefined), the outcome in experiment [1], in experiment [2], in [3], in experiment [4], in experiment [5] and in experiment [6] was inactive. Also, the result in experiment [7], in [8], in experiment [9] and in experiment [10] was inactive.

Turning to `CCCOc1sc(C(=O)N2CCC(c3cc(CN)ccc3F)CC2)c(C)c1Br`, the AC50 in experiment [1] was 4.87 µM (active); in experiment [2] it was 9.62 µM (active); in experiment [3], 27.1 µM (active); in experiment [4], 17.5 µM (active); in experiment [5], 7.94 µM (active); in experiment [6] it was 27.8 µM (active). Moreover, the concentration at half-maximal activity (AC50) in experiment [7] is 11.9 µM (active); in experiment [8], 12.9 µM (active); in experiment [9], 32.6 µM (active); in experiment [10] it was 10.8 µM (active).

Take `Oc1cccc(O)c1`: the result in experiment [1], in experiment [2], in experiment [3], in [4], in experiment [5] and in experiment [6] was inactive. In addition, the outcome in experiment [7], in [8], in experiment [9] and in experiment [10] was inactive.

Turning to `C#C[C@]1(O)CC[C@H]2[C@@H]3CCC4=CC(=O)CC[C@@H]4[C@H]3CC[C@@]21C`, the outcome in experiment [1], in experiment [2], in experiment [3], in [4], in experiment [6] and in experiment [7] was inactive. The outcome in [8], in [9] and in experiment [10] was inactive.

As to `Cc1cc(C)c(O)c(C)c1`, the outcome in experiment [1], in [2], in experiment [3], in [4], in experiment [5] and in experiment [6] was inactive. The outcome in experiment [7], in [8], in experiment [9] and in experiment [10] was inactive.

For the compound `CC[C@H](c1ccc(O)cc1)[C@@H](CC)c1ccc(O)cc1`, the outcome in experiment [1], in experiment [2], in experiment [3], in experiment [4], in [6] and in [7] was inactive. Besides, the result in experiment [8], in experiment [9] and in [10] was inactive. Further, the AC50 in [5] was 20 µM (active).

Regarding `CC[C@H](C)[C@@H](C(=O)O)n1sc2ccccc2c1=O`, the result in experiment [1], in experiment [2], in experiment [3], in experiment [4], in [5] and in [6] was inactive. Also, the outcome in [7], in [8], in experiment [9] and in experiment [10] was inactive.

Consider `CCc1ccc(CCOc2ccc(CC3SC(=O)NC3=O)cc2)nc1` (centres undefined), for which the result in [1], in experiment [2], in experiment [3], in experiment [4], in [5] and in [6] was inactive. The result in [7], in [8], in [9] and in experiment [10] was inactive.

Take `CC(=O)CC(C)(C)O`: the outcome in experiment [1], in experiment [2], in [3], in experiment [4], in experiment [5] and in experiment [6] was inactive. In addition, the outcome in experiment [7], in [8], in experiment [9] and in [10] was inactive.

Turning to `CCCCC(CC)COC(=O)CCCCC(=O)OCc1ccccc1` (centres undefined), the outcome in [1], in experiment [2], in experiment [3], in experiment [4], in experiment [5] and in [6] was inactive. For the same compound, the result in experiment [7], in [8], in [9] and in [10] was inactive.

As for `CCN(CC)CCNc1ccc(CNC=O)c2sc3ccc(OC)cc3c(=O)c12`, the AC50 in [1] was 12.3 µM (active); in [2], 25.9 µM (active); in experiment [4] it was 26.9 µM (active); in experiment [5] it was 20 µM (active); in experiment [7], 20.3 µM (active); in experiment [8], 26.3 µM (active). Besides, the AC50 in experiment [9] is 31.2 µM (active); in experiment [10] it was 5.33 µM (active). Besides, the outcome in [3] and in experiment [6] was inactive.

For the compound `CCCCCCCCOC(=O)CCCCCCCCC(=O)OCCCCCCCC`, the result in [1], in [2], in [3], in experiment [4], in [5] and in experiment [6] was inactive. Further, the result in [7], in experiment [8], in experiment [9] and in experiment [10] was inactive.

Regarding `FC(F)(I)C(F)(F)C(F)(F)C(F)(F)C(F)(F)C(F)(F)I`, the AC50 in experiment [2] was 25.9 µM (active) [middle of 5 runs]; in [3], 22 µM (active) [middle of 5 runs]; in experiment [4], 21.6 µM (active) [middle of 5 runs]; in experiment [5] it was 13.6 µM (active) [middle of 5 runs]; in experiment [6], 29.7 µM (active) [middle of 5 runs]; in experiment [7], 17 µM (active) [middle of 5 runs]. In addition, the AC50 in experiment [8] was 23.3 µM (active) [middle of 5 runs]; in [9], 17.8 µM (active) and 50.8 µM (active) and 7.99 µM (active); in [10], 23.7 µM (active) and 16.2 µM (active) and 30 µM (active). Further, the outcome in [9] and in experiment [10] was inactive.

With `COCC(C)O` (centres undefined), the outcome in [1], in experiment [2], in [3], in [4], in [5] and in [6] was inactive. The outcome in experiment [7], in experiment [8], in [9] and in experiment [10] was inactive.

In the case of `CC(C)(C)c1ccc(O)c(C(C)(C)C)c1`, the AC50 in experiment [1] was 9.55 µM (active); in [2] it was 13.2 µM (active); in experiment [3] it was 12.3 µM (active); in experiment [4] it was 13.7 µM (active); in experiment [5], 11.4 µM (active); in [6], 15.3 µM (active). Also, the half-maximal activity concentration (AC50) was 12.4 µM (active) in experiment [7], 26.7 µM (active) in experiment [8], 35.9 µM (active) in [9] and 20 µM (active) in experiment [10].
